Test [1] in a line: CCTE_Harrill_HTTr_Apoptosis_MCF7: CCTE's 6-hour Apoptosis Assessment for the High-Throughput Transcriptomics (HTTr) Platform, in MCF-7 cells cultured in DMEM + 10% fetal bovine serum, Harrill Lab (AID 2284011; active = hit-call score of the fitted dose curve at least 0.9, where 1 is the maximum; inactive = score below 0.9). The method, boiled down:
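MCF-7 cells in DMEM + 10% FBS exposed 6 h to chemicals over an eight-point dilution series. Caspase-3/7 activation imaged by high-content CellEvent Green staining; fitted bidirectionally versus DMSO.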

The nature of test [2]: CCTE_Harrill_HTTr_CellCount_MCF7: CCTE's Cell Proliferation Assessment for the High-Throughput Transcriptomics (HTTr) Platform, Harrill Lab (AID 2284012).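 Note: intended direction is loss of nuclei count meaning fewer cells.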 Put shortly: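 MCF7 cells exposed 6 hours to an eight-point dilution series; Hoechst-stained nuclei counted by high-content imaging. Bidirectional curve fitting against DMSO baseline.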
Test [3] in a line: CCTE_Deisenroth_AIME_96WELL_CTox_Active: Cytotoxicity Assessment (CTOX) in CCTE's 96-well Estrogen Receptor Transactivation Assay with AIME metabolic competence (metabolism positive), Deisenroth Lab (AID 2284028). Put shortly:
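Chemicals (0.002–200 uM) were first incubated 2 h with alginate-immobilized phenobarbital/beta-naphthoflavone-induced male rat liver S9; conditioned medium then went onto VM7Luc4E2 cells for 24 h, with viability read by protease-substrate fluorescence, fitted bidirectionally.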

Test [4] in a line: CCTE_Shafer_MEA_dev_LDH: CCTE's Lactate Dehydrogenase Assay for Cytotoxicity in the Neural Network Formation Assay, Shafer Lab (AID 2284068).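 Note: exposure for twelve days from plating with re-dosing on DIV 5 and 9.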 The method, boiled down: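 Developing rat cortical networks on MEA plates are exposed to compound for 12 days from plating. LDH activity is measured spectrophotometrically, with DMSO as baseline.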
The target in test [5] is Cellular tumor antigen p53 (Homo sapiens) (UniProt P04637). Kind of test: TOX21_p53_BLA_p2_ratio: Tox21 HCT-116 p53 Agonism Beta-lactamase Assay, Ratio, Phase 2 (AID 2283592). Put shortly: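 HCT-116 cells with p53-responsive beta-lactamase reporter, 4000 cells/well, preincubated 5 h, then compound in DMSO (217-fold dilution) for 16 h at 37C. CCF4-AM substrate 2 h at room temperature; 460/530 nm emission ratio fitted upward versus DMSO.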
Sequence of Cellular tumor antigen p53 (Homo sapiens) (P04637 whole entry, looked up): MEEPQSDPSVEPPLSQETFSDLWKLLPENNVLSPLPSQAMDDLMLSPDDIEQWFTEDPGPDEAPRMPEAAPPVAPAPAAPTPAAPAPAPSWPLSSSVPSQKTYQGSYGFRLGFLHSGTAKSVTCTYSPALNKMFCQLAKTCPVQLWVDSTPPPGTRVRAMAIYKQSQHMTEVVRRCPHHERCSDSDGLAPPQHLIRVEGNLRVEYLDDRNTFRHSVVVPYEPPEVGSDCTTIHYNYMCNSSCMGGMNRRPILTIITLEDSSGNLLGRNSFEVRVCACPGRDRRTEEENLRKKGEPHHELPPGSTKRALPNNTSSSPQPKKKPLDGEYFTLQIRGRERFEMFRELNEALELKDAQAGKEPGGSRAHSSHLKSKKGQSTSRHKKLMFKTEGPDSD

The nature of test [6]: TOX21_p53_BLA_p3_viability: Viability Assessment in the Tox21 HCT-116 p53 Agonism Beta-lactamase Assay, Phase 3 (AID 2283593). The method, boiled down: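 Cellular ATP was quantified by CellTiter-Glo luminescence, read after 30 min at room temperature. Beforehand, HCT116 cells (4000/well) received compound 5 h post-seeding, 217-fold diluted from DMSO, then incubated 16 h at 37C.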

Test [7] deals with Cellular tumor antigen p53 (Homo sapiens) (UniProt P04637). Put plainly: TOX21_p53_BLA_p5_ratio: Tox21 HCT-116 p53 Agonism Beta-lactamase Assay, Ratio, Phase 5 (AID 2283599). The method, boiled down:
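Beta-lactamase reporter ratio (blue 460 nm over green 530 nm, 405 nm excitation) after 2 h CCF4-AM loading, in HCT-116 cells exposed 16 h at 37 C to compounds pinned at 217-fold dilution. Increases relative to DMSO baseline scored.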

The nature of test [8]: TOX21_p53_BLA_p5_viability: Viability Assessment in the Tox21 HCT-116 p53 Agonism Beta-lactamase Assay, Phase 5 (AID 2283600). Put shortly:
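HCT-116 p53 beta-lactamase reporter cells, 4000/well, were exposed to compound (pin transfer, 217-fold dilution) for 16 hours at 37C. Cellular ATP was read by CellTiter-Glo luminescence after 30 min at room temperature.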

Test [9] has as its target Cellular tumor antigen p53 (Homo sapiens) (UniProt P04637). Kind of test: TOX21_p53_BLA_p4_ratio: Tox21 HCT-116 p53 Agonism Beta-lactamase Assay, Ratio, Phase 4 (AID 2283601). Put shortly: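 Signal is the blue/green (460nm/530nm) ratio of cleaved versus uncleaved CCF4-AM substrate, read after 2 h substrate loading. Cells were HCT116 carrying the p53-responsive beta-lactamase reporter, dosed 16 h at 37C, 5% CO2; CellTiter-Glo measured in parallel.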

Test [10] has the same target. Put plainly: TOX21_p53_BLA_p3_ratio: Tox21 HCT-116 p53 Agonism Beta-lactamase Assay, Ratio, Phase 3 (AID 2283596). The method, boiled down:
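HCT116 p53-bla cells (4000/well) given compound in DMSO (217-fold dilution) after 5 h, incubated 16 h at 37C. CCF4-AM substrate 2 h at room temperature; 460/530 nm emission ratio, gain fitted against DMSO.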

Test [11] is described as follows: TOX21_p53_BLA_p4_viability: Viability Assessment in the Tox21 HCT-116 p53 Agonism Beta-lactamase Assay, Phase 4 (AID 2283597).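 Note: hits lower the luminescence signal meaning cytotoxicity.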 Put shortly:
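HCT-116 p53-bla cells, 4000/well, dosed after 5 h attachment and incubated 16 h at 37 °C, 5% CO2. Viability from CellTiter-Glo ATP luminescence after 30 min at room temperature, taken after the beta-lactamase read; loss of signal indicates cytotoxicity.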

The target in the next test is PGR (gene 5241) (UniProt P06401). Kind of test: TOX21_PR_BLA_Followup_Antagonist_ratio: Tox21 HEK293 Progesterone Receptor (PR) Antagonism Beta-lactamase Follow-Up Assay, Ratio (AID 2283934). The method, boiled down:
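PR-UAS-bla HEK293T cells, 3,000/well in 2% charcoal-stripped FBS, given compound plus 1nM R5020 agonist for 16 hr at 37C. Beta-lactamase FRET substrate 2 hours, ratio cleaved/uncleaved fluorescence; viability by CellTiter-Glo in same wells.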

Test [12] is described as follows: TOX21_PR_BLA_Followup_Antagonist_viability: Viability Assessment in the Tox21 HEK293 Progesterone Receptor (PR) Antagonism Beta-lactamase Follow-Up Assay (AID 2283936).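 Note: hits lower the luminescence signal meaning cytotoxicity.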 The method, boiled down: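 PR-UAS-bla HEK293T cells (3,000/well, 2% charcoal-stripped FBS) given compound plus R5020 agonist, 16 h at 37C. CellTiter-Glo added after bla read, 30 min at room temperature; luminescence loss indicates cytotoxicity.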

The nature of test [13]: TOX21_PR_LUC_Followup_Antagonist_viability: Viability Assessment in the Tox21 HEK293 Progesterone Receptor (PR) Antagonism Luciferase Follow-Up Assay (AID 2283940). Put shortly: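 HEK293-PR-A-luc cells kept in charcoal-stripped FBS medium were plated 5 h before compound addition, then exposed 16 h at 37C; viability read as cellular ATP by luciferase luminescence, loss of signal indicating cytotoxicity.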

A short description of test [14]: TOX21_PR_LUC_Followup_Agonist_viability: Viability Assessment in the Tox21 HEK293 Progesterone Receptor (PR) Agonism Luciferase Follow-Up Assay (AID 2283941).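 Note: loss of signal means cytotoxicity so actives lower viability.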 The method, boiled down:
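HEK293-PR-A-luc cells, kept in 10% charcoal-stripped FBS medium, were treated with compounds for 16 h at 37C. Viability read as cellular ATP by luciferase-coupled luminescence; loss of signal indicates cytotoxicity.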

The text below walks through data of PubChem BioAssay (EPA / NIEHS).

Values joined by “and” are separate entries in the source; they are usually repeats but may differ in a detail not shown here. Equal entries are not always repeated. Results filed as inconclusive are left out. More than one record can exist for a structure, and the calls need not agree. Active and inactive are the calls of the source. Rule for the calls, unless noted: active = hit-call score of the fitted dose curve at least 0.9, where 1 is the maximum; inconclusive = response in the unintended direction; inactive = score below 0.9.

Sequence of PGR (gene 5241) (P06401 whole entry, looked up): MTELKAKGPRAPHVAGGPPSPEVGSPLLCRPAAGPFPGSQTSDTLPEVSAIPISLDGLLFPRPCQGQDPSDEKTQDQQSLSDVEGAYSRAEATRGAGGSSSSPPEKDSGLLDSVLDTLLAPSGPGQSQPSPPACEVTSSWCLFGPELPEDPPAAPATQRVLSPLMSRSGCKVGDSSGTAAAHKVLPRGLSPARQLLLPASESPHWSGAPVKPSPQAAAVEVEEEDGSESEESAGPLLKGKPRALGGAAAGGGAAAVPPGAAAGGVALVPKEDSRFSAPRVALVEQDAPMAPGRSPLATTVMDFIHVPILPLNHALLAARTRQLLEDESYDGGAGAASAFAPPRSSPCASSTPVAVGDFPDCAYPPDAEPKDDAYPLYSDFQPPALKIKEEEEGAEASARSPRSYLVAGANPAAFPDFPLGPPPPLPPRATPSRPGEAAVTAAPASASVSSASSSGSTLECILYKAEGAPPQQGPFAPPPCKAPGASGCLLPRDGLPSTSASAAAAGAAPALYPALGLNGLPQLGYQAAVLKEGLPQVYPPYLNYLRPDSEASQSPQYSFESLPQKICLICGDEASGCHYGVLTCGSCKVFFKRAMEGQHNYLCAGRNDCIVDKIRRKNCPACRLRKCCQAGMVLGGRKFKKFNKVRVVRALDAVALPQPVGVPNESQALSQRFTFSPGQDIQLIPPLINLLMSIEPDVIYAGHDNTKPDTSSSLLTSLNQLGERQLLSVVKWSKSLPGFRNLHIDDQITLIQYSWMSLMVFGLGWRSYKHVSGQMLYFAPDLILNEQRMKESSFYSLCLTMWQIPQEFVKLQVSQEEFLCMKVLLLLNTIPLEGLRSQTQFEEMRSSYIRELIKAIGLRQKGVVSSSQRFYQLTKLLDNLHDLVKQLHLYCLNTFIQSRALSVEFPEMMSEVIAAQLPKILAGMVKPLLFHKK

For `COc1cccc2c1cc([N+](=O)[O-])c1c(C(=O)O)cc3c(c12)OCO3`, the outcome in test [1] and in test [2] was inactive.
For the molecule `c1ccc2c(c1)cc1ccc3cccc4ccc2c1c34`, the molecule was classed as inactive in test [3] and in test [4].
On to `Cc1ccc(-c2nc3ccc(C)cn3c2CC(=O)N(C)C)cc1`, for which the outcome in test [5], in test [6], in [7], in [8] and in test [9] was inactive.
`CN1CCCC(=C(c2cccs2)c2cccs2)C1`: the result in test [5] and in [10] was inactive.
In the case of `C=C[C@H]1CN2CC[C@H]1C[C@H]2[C@H](OC(=O)OCC)c1ccnc2ccc(OC)cc12`, the outcome in test [5], in [6], in test [11] and in test [7] was inactive.
In the case of `COC1=CC(=O)O[C@@H](/C=C/c2ccccc2)C1`, the result in test [5], in test [6], in test [11], in [8] and in test [9] was inactive.
With `Clc1cccc(N2CCNCC2)c1`, the result in test [5], in [10], in [11] and in test [7] was inactive.
In the case of `Cc1cnc[nH]1`, the result in test [5], in test [6], in test [8] and in [9] was inactive.
Take `Cc1nc(N)nc(N)n1`: the outcome in test [5], in test [6], in [8] and in test [9] was inactive.
Usually AC50 stands for the concentration giving half of the maximal activity seen. `C[C@H]1CCC[C@H](O)CCCCCc2cc(O)cc(O)c2C(=O)O1`: the outcome in test [5], in test [10], in test [7], in test [8], in test [9] and in [12] was inactive. For the same molecule, the molecule was classed as inactive in test [13] and in test [14]. The AC50 in test [10] is 74.2 µM (active); with PGR (gene 5241), 4.51 µM (active).
For `Nc1n[nH]c(N)n1`, the outcome in [5], in test [6], in test [10] and in test [8] was inactive.
Turning to `CCCCc1ccc(C(=O)O)nc1`, the result in [5], in test [6] and in [11] was inactive.
With `Cc1ccc2c(c1)[C@]13CCCC[C@@H]1[C@H](C2)N(C)CC3`, the outcome in test [5], in test [6] and in test [9] was inactive.
Take `Cc1ncc2n1-c1ccc(Cl)cc1C(c1ccccc1F)=NC2`: the outcome in test [5], in test [6], in test [11], in test [7] and in test [9] was inactive.
In the case of `CCSCc1ccccc1OC(=O)NC`, the result in [5], in test [6], in test [8] and in test [9] was inactive.
Consider `COc1ccc2c(c1)C13CCCC[C@@H]1C(C2)N(C)CC3` (some centres not stated), for which the result in [5], in test [10], in [11] and in test [7] was inactive.
On to `[S]=[Sb](=[S])[S][Sb](=[S])=[S]`, for which the outcome in [5], in test [6], in test [7], in test [8] and in [9] was inactive.
Turning to `CCCCCCCCCCCCCCCCn1cc[n+](C)c1`, the AC50 is 51.5 µM (active) and 29.9 µM (active) and 17.5 µM (active) in [5]; 9.54 µM (active) in test [10]; 78.3 µM (active) and 41.3 µM (active) in test [7]; 71.6 µM (active) and 77.7 µM (active) and 60.1 µM (active) in test [9]. The result in test [10], in test [7] and in test [9] was inactive.
